For some assays here: Results with a measured potency or affinity are listed apart.
Legend:
Set-up in all cases: scale not given: direction of the effect not stated beside the values
[1] = molecular target: Protein translocase subunit SecA (Escherichia coli (strain K12)) (UniProt P10408); experiment: Assay to Identify E. coli SecA ATPase Inhibitors; format: functional; conditions: 30 µM
[2] = molecular target: T1, Ubiquitin-activating enzyme e1, putative (Leishmania donovani (strain BPK282A1)) (UniProt E9BSI1); experiment: Leishmania donovani Ubiquitin Activating Enzyme (LdE1); format: functional; conditions: 30 µM
T1 sequence (whole entry): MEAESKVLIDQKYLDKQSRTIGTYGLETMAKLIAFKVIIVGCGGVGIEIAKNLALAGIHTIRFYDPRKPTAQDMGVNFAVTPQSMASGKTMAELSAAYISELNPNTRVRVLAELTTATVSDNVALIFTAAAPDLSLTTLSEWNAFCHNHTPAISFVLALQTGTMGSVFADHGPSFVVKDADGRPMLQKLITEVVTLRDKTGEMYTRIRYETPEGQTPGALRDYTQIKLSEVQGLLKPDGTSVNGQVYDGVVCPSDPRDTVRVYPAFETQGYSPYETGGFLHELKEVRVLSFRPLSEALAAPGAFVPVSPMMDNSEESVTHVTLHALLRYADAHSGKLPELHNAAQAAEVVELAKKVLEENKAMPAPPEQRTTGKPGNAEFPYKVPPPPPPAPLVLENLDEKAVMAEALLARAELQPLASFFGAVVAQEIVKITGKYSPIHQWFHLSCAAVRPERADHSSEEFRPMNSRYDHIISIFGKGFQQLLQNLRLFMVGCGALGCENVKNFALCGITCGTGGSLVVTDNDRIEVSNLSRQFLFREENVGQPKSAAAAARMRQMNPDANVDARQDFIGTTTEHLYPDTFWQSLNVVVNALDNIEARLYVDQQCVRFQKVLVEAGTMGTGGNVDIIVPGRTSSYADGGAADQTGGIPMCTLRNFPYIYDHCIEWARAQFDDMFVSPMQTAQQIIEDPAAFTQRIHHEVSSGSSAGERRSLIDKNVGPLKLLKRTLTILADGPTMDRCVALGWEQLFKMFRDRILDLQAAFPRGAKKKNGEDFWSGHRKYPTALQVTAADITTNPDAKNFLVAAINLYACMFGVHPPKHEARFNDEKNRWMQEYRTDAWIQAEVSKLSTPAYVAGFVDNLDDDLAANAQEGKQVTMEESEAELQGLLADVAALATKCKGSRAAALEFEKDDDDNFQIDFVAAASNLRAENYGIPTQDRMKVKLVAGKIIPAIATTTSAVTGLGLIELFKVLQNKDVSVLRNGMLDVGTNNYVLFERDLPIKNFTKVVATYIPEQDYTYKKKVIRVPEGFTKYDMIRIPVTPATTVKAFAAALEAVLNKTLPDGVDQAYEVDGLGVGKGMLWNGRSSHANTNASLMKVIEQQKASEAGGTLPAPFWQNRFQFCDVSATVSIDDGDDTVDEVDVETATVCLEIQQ

[3] = molecular target: AMP-activated protein kinase, AMPK (Homo sapiens) (UniProt P54646+O43741+P54619+Q9UGJ0+Q9Y478+Q13131+Q9UGI9); experiment: AMP-dependent Kinase enzyme assay. An in vitro enzyme assay that detects ADP turnover that is directly proportional to AMPK activity. This uses naive AMPK that is activated during the assay with MK-8722; format: functional; conditions: 30 µM
[4] = molecular target: Sialic acid-binding Ig-like lectin 9 (Homo sapiens) (UniProt Q9Y336); experiment: Hs-Siglec9 ALPHAscreen SOP 20170721; conditions: 10 µM
Sialic acid-binding Ig-like lectin 9 (Homo sapiens), sequence (Q9Y336 whole entry): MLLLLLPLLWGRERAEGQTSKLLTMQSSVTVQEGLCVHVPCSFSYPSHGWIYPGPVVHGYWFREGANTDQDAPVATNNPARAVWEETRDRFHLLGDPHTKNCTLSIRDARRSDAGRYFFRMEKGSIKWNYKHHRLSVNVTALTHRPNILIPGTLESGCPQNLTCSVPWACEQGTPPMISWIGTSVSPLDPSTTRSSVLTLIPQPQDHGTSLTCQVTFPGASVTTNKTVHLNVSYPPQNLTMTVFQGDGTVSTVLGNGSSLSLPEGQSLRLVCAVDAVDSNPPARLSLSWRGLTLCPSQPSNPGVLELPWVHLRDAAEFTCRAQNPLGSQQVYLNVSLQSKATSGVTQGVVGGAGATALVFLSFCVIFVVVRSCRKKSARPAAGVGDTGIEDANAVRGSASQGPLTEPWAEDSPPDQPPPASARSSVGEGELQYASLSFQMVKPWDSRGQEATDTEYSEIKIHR

[5] = system: Trypanosoma cruzi; experiment: Trypanosoma cruzi phosphomannomutase and mannose-1-phosphate guanylyltransferase assay; format: functional; conditions: 10 µM
[6] = molecular target: T2, Arginase-2, mitochondrial (Homo sapiens) (UniProt P78540); experiment: in vitro enzyme assay to detect the production of urea directly proportional to the activity of Arginase II; format: functional; conditions: 33.3 µM; also: in the data most compounds retested in dose-response had high values
T2 sequence (whole entry): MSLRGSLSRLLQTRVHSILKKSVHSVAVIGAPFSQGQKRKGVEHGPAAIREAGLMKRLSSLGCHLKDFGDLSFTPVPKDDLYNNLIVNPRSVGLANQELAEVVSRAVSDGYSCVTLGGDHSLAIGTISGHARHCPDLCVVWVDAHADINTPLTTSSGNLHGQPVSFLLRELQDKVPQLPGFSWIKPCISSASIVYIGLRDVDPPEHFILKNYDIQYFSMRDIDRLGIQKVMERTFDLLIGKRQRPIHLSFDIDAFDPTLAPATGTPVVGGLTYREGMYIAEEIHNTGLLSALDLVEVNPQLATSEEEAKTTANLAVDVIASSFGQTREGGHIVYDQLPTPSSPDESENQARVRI

[7] = molecular target: T3, Proteasome subunit beta (Trypanosoma cruzi) (UniProt O96673); experiment: Trypanosoma cruzi proteasome chymotrypsin-like activity (TcProtChymo) assay.; also: in the data most compounds retested in dose-response had high values; format: functional; conditions: 9.37 µM
T3 sequence (whole entry): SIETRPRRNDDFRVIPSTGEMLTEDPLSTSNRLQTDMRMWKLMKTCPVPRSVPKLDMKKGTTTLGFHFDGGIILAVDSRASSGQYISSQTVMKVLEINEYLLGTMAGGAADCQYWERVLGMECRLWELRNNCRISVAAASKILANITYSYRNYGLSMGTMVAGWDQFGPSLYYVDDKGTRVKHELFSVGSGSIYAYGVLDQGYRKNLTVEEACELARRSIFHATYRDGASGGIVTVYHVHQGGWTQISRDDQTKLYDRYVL

[8] = organism: Homo sapiens; experiment: To identify inhibition of the IFN signalling (Jak-Stat) pathway via expression of an eGFP reporter gene under the control of an IFN-stimulated response element (ISRE) containing MxA promoter.; format: functional; conditions: 30 µM
[9] = molecular target: T4, Tyrosyl-tRNA synthetase, putative (Trypanosoma cruzi (strain CL Brener)) (UniProt Q4DSP6); experiment: Trypanosoma cruzi tyrosyl tRNA synthetase (TcYRS) _High Tyrosine SOP; format: functional; conditions: 30 µM; also: in the data most compounds retested in dose-response had high values
T4 sequence (whole entry): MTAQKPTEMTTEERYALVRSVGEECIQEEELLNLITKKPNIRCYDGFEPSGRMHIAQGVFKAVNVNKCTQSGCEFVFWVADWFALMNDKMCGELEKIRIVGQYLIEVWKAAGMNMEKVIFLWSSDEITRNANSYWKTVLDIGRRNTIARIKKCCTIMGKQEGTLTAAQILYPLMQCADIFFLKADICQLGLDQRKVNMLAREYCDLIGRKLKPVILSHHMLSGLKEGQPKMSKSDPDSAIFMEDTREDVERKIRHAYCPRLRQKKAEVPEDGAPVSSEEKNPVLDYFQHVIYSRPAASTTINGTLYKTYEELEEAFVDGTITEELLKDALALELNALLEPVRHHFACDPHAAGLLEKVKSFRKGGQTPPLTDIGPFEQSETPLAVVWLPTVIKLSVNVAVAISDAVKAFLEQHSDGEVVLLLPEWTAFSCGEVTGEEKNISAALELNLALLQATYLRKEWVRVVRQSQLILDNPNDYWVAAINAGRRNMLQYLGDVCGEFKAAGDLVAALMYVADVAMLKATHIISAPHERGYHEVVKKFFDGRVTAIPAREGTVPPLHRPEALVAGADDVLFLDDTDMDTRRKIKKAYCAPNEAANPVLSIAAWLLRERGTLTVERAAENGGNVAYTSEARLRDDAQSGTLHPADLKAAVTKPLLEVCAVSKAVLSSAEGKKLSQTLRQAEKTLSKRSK

[10] = molecular target: T4, Tyrosyl-tRNA synthetase, putative (Trypanosoma cruzi (strain CL Brener)); experiment: Trypanosoma cruzi tyrosyl tRNA synthetase (TcYRS) SOP; format: functional; conditions: 30 µM
[11] = molecular target: Chromo domain-containing protein 1 (Saccharomyces cerevisiae (strain ATCC 204508 / S288c) (Baker's yeast)) (UniProt P32657); experiment: ScCHD-1 Enzyme Inhibition Assay; format: functional; conditions: 30 µM; also: in the data most compounds retested in dose-response had high values
Chromo domain-containing protein 1 (Saccharomyces cerevisiae (strain ATCC 204508 / S288c) (Baker's yeast)), sequence (P32657 whole entry, the tested form may be a part): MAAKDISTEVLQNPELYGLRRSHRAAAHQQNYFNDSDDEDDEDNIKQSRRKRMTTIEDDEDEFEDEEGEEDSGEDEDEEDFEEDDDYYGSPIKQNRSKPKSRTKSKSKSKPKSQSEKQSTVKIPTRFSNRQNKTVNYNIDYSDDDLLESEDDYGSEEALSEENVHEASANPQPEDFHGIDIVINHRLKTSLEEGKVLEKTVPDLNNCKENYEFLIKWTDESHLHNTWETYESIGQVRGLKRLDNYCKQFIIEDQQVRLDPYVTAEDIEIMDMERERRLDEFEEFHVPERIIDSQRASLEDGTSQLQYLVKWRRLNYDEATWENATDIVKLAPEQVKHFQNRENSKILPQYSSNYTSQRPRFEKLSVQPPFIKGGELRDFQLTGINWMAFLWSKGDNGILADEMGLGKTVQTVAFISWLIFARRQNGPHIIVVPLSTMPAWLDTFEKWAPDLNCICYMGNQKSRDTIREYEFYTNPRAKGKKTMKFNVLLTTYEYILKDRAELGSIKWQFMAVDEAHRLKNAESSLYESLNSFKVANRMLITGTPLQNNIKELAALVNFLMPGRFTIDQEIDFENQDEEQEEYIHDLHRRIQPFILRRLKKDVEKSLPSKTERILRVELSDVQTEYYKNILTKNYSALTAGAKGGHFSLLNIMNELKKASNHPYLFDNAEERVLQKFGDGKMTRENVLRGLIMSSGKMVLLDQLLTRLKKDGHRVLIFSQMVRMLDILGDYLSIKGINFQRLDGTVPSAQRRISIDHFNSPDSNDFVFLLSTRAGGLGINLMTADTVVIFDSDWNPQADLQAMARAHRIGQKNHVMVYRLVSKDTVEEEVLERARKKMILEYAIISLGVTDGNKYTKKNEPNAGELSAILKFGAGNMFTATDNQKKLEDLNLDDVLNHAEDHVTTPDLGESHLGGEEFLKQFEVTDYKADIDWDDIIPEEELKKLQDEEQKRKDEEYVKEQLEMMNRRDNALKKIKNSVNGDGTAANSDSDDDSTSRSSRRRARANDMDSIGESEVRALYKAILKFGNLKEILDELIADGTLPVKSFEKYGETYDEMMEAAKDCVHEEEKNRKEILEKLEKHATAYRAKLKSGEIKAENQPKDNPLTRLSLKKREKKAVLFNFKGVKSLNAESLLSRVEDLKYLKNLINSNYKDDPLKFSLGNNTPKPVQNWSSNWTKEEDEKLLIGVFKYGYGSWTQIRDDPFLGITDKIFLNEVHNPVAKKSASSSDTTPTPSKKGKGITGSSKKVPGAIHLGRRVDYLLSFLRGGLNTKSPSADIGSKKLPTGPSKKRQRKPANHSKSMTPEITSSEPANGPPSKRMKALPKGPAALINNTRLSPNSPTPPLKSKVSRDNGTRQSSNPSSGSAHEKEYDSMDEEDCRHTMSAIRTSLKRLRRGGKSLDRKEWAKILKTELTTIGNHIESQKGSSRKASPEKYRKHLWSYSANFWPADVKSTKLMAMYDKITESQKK

Protein translocase subunit SecA (Escherichia coli (strain K12)), sequence (P10408 whole entry): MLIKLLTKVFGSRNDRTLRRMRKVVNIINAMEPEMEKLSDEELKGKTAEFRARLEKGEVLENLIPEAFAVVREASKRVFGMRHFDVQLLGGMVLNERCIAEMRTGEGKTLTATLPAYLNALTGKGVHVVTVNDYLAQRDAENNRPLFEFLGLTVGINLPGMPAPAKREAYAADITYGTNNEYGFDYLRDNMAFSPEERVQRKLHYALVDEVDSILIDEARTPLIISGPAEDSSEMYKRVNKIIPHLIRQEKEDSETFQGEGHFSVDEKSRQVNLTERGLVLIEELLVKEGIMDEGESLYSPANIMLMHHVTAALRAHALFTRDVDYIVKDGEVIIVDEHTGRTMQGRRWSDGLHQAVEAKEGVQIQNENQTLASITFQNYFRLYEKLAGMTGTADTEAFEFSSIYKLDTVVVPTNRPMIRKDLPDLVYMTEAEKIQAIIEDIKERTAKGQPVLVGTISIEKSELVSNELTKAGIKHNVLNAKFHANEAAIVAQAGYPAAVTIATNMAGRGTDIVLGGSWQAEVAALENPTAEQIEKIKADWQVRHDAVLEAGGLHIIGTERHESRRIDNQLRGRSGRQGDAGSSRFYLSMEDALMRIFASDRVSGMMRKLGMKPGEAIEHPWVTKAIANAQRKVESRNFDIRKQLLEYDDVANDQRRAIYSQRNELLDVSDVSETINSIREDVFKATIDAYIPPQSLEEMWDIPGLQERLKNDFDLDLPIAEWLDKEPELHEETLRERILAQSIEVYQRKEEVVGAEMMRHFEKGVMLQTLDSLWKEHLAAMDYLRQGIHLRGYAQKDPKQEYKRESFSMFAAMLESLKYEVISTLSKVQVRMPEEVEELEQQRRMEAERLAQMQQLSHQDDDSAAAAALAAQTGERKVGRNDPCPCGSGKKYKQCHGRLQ

Structure (SMILES)	Percent Effect [1] [%]	Percent Effect [2] [%]	Percent Effect [3] [%]	Percent Effect [4] [%]	Percent Effect [5] [%]	Percent Effect [6] [%]	Percent Effect [7] [%]	Percent Effect [8] [%]	Percent Effect [9] [%]	Percent Effect [10] [%]	Percent Effect [11] [%]
COc1cccc(CNCc2c(C(C)C)nn(C)c2N(C)C)c1OC	2	10.5	-0.641	-1.37	-7.33	2.68	16.2	8.82	3.43	7.32	-8.1
CC[C@@]1(O)CCN(C(=O)c2ccc(-c3cccc(F)c3)cc2)C[C@H]1O	-2.8	4.17	-2.66	-8.29	-3.6	0.883	13.3	16.4	2.1	10.3	-3.01
CCc1n[nH]c(C2CN(C(=O)c3cnc[nH]3)CCO2)n1 (configuration not stated)	-4.08	7.79	7.86	7.55	0.686	4.84	9.62	1.28	2.86	-11.8	-9.8
Cc1ccc(N2CCCN(C(=O)CC3CCCO3)CC2)nn1 (configuration not stated)	-2.51	21.6	-11.8	5.27	3.87	-8.82	14.8	7.13	-1.48	18.5	-9.23
CN(C)S(=O)(=O)N1CCC(Oc2ccccn2)CC1	-2.83	2.6	2.73	-0.581	-6.41	-7.1	14.1	-7.21	6.35	-1.28	-7.73
CCc1nnc(Nc2cccc(C3CCN(CCO)CC3)n2)s1	-7.83	12.2	0.559	1.33	1.58	-2.55	14	24	2.15	11.7	-26.9
Cc1nn(C)c(C)c1C(=O)N1CCOCC1CC(=O)c1ccco1 (configuration not stated)	-2.08	0	5.49	5.37	4.19	-8.28	-0.0959	-9.68	0	7.79	-0.43
c1cnn(CC2CCCCN2c2ncnc3sccc23)c1 (configuration not stated)	-7.65	-5.33	0.901	5.7	-2.63	-1.56	6.45	29.1	-0.546	-1.24	-3.05
CC(=O)N1CCN(Cc2csc(-c3cnn(C)c3)n2)CC1	-5.28	7.89	-1.26	6.08	9.21	-1.53	2.17	3.43	4.41	9.76	-7.33
Cc1ccc(OCC(=O)NCC(C)C)nc1	-6.24	13.7	-6.5	6.61	6.94	1.2	4.37	1.54	8.33	11.1	-8.95
Cc1nc(CCNC(=O)NC2CCN(c3ncccn3)CC2)cs1	-1.83	11	-4.69	4.09	1.19	-1.6	16	22.2	11.5	21	0.13
CN(C)c1ccc(CCNC(=O)NCc2ccc(N(C)C)nc2)cc1	-3.23	13.5	0.0846	11.2	1.98	-5.21	-4.14	5.54	7.39	18.5	-9.13
CNc1nc(CNC(=O)Nc2ccccc2SC)cs1	1.51	-2.63	-1.33	0.229	-2.07	3.83	7.69	10.1	1.47	4.88	3.33
CCNC(c1cccnc1)c1ccc(F)c(F)c1 (configuration not stated)	-1.6	-1.27	6.62	2.25	-0.923	4.09	5.66	5.14	1.04	-5.06	-14.2
O=C1NCC2(CCCN(CCc3ccccc3)C2)Oc2ccccc21 (configuration not stated)	-3.06	6.76	2.18	-8.67	-3.36	2.55	6.86	15.8	-1.07	6.49	-14.2
CCc1nnc2n1CC(CNCc1ccncc1)CC2 (configuration not stated)	1.7	4.17	-9.25	-5.88	-3.6	5.3	19.6	-6.46	5.26	0	-3.45
Cc1cccc(N2CC[C@@H]3CN(C(=O)c4ccco4)CCO[C@@H]3C2)n1	-3.29	10.7	10.8	3.1	-3.15	4.89	9.78	6.1	7.45	14.1	-6.54
O=C(c1cccn1Cc1cccs1)N1CCCC1Cn1cccn1 (configuration not stated)	-1.97	-23.7	-2.11	10.5	8.68	-4.68	8.38	-4.07	0.493	6.17	3.37
Cc1nc(C)c(C(=O)NCCNC(=O)Cc2ccccc2)s1	-3.47	16.2	-4.83	1.88	-4.36	-2.4	16.7	11.2	7.92	18.3	-2.99
Cc1ccc(CC(=O)N2CCOC(c3nc(C)n[nH]3)C2)cn1 (configuration not stated)	-3.84	20.8	-6.18	28.2	3.79	5.74	5.96	-6.79	6.32	12.8	-3.82
CC(C)Oc1ncccc1CNC(=O)c1cc[nH]n1	-3.9	8.11	0.642	2.46	-3.3	-0.802	-0.18	3.02	2.46	6.17	-2.93
OCCn1cc(CN2CCN(CCOc3ccccc3F)CC2)cn1	-9.62	0	7.1	3.17	-5.48	2.03	4.49	11.7	-2.97	-8.54	11.3

— ChEMBL document CHEMBL3988442, “University of Dundee, Small-Polar-MMV Screening Library” (2021)
